Laboratory results from PubChem BioAssay.
Activity calls are given as the source filed them.

Legend:
[1] = test system: PRMT1 (protein arginine N-methyltransferase 1); test: PRMT1 binders on small-molecule microarrays, primary screen, biochemical, small-molecule microarray, 635 nm fluorescence (AID 1088); details: small-molecule microarray binding, higher = more signal;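 also: binding of Prmt1 protein to compounds spotted on small-molecule microarray slides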
[2] = yeast growth modulation, basal conditions, primary screen, YJM789 clinical isolate, OD600, 24 h (AID 1089);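 also: growth of clinical yeast isolate S. cerevisiae YJM 789 seeded 1000 cells per well; test concentration not given here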; details: S. cerevisiae YJM789 growth, higher = more signal, called active from +8 up or from −8 down
[3] = fission yeast growth modulation, primary screen, strain 972, OD600, 24 h, no modulator (AID 1090);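 also: basal condition with compound alone and no growth modifier present; test concentration not given here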; details: S. pombe 972 growth, higher = more signal, called active from +8 up or from −8 down
[4] = S. cerevisiae growth modulation with rapamycin, primary screen, strain BY4716, OD600, 96 h (AID 1091); details: higher = more signal, called active from +8 up or from −8 down; also: test concentration not given here
[5] = target: Torsin-1A-interacting protein 2 (Homo sapiens) (UniProt Q8NFQ8); test: LULL1 binders on small-molecule microarray, primary screen, cell lysate, human LULL1 lysate, 635/667 nm fluorescence (AID 1092); details: hLULL1 lysate binding, 635 nm fluorescence, higher = more signal;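 also: probe is lysate of COS7 cells overexpressing human LULL1; score merges per-feature 667 nm fluorescence with signal-to-noise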
[6] = E. coli growth modulation, two-sided OD650, primary screen, E. coli filamentation project, strain DRC41, 24 h (AID 1093); details: OD650, 24 h, higher = more signal, called active from +8 up or from −8 down;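 also: MC1000 strain lacking acrAB efflux and sulA so SOS filamentation is blocked; test concentration not given here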
[7] = small-molecule microarray binders of probe aLefty2, primary screen, biochemical, biotinylated probe, 635/667 nm fluorescence (AID 1094); details: higher = more signal;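 also: score merges spot fluorescence near 667 nm with spot signal-to-noise ratio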
[8] = test system: Noggin (protein binding on small-molecule microarray); test: Noggin binders on small-molecule microarray, primary screen, biochemical, 635/667 nm fluorescence (AID 1095); details: 635 nm fluorescence, higher = more signal;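 also: score merges 667 nm feature fluorescence with signal to noise over triplicate slides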
[9] = target: Neurogenic locus notch homolog protein 3 (Homo sapiens) (UniProt Q9UM47); test: NOTCH3 binders on small-molecule microarray, primary screen, biochemical, 635/667 nm fluorescence (AID 1096); details: NOTCH3 binding, 635 nm fluorescence, higher = more signal
[10] = small-molecule microarray binders of probe aEGFR, primary screen, biochemical, biotinylated probe, 635/667 nm fluorescence (AID 1097); details: higher = more signal;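 also: probe is a biotinylated anti-EGFR antibody binding compounds printed on slides; score combines fluorescence near 667 nm and signal to noise of each spot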
[11] = test system: Plasmodium falciparum Sir2 (PF13_0152, Sir2A); test: pfSir2 binders on small-molecule microarrays, primary screen, biochemical, small-molecule microarray, 635 nm fluorescence (AID 1098); details: small-molecule microarray binding, fluorescence 635 nm; higher = more signal;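 also: score merges spot fluorescence intensity with its signal-to-noise ratio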
[12] = small-molecule microarray binders of probe aDKK1, primary screen, biochemical, biotinylated probe, 635/667 nm fluorescence (AID 1099); details: higher = more signal;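 also: score merges 667nm spot fluorescence with signal to noise across triplicate slides; reference of the scale not given here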
[13] = small-molecule microarray binders of probe aCHRDL2, primary screen, biochemical, biotinylated probe, 635/667 nm fluorescence (AID 1100); details: higher = more signal
[14] = splicing luciferase reporter signal modulators, primary screen, spliceosome inhibition project, cell-based, HEK293, splice +/- reporter (AID 1101); details: luminescence, 24 h, higher = more signal, called active from +8 up or from −8 down;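 also: HEK293 cells carrying a splicing-competent luciferase reporter gene; test concentration not given here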
[15] = target: Fibroblast growth factor 10 (Homo sapiens) (UniProt O15520); test: FGF10 binders on small-molecule microarrays, primary screen, biochemical, small-molecule microarray, 635 nm fluorescence (AID 1102); details: FGF10 binding, fluorescence 635 nm, higher = more signal
[16] = test system: glycogen synthase kinase-3 (GSK3A per assay name; protocol says GSK3B); test: GSK3 binders on small-molecule microarrays, primary screen, biochemical, small-molecule microarray, 635 nm fluorescence, GSK3A (AID 1103); details: small-molecule microarray binding, fluorescence 635 nm; higher = more signal; also: the record names both GSK3A and GSK3B
[17] = target: Epidermal growth factor receptor (Homo sapiens) (UniProt P00533); test: EGFR binders on small-molecule microarrays, primary screen, biochemical, small-molecule microarray, 635 nm fluorescence (AID 1104); details: EGFR binding, higher = more signal;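 also: score merges 667 nm emission intensity with spot signal to noise over triplicate slides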
[18] = target: Follistatin-related protein 3 (Homo sapiens) (UniProt O95633); test: FSTL3 binders on small-molecule microarrays, primary screen, biochemical, small-molecule microarray, 635 nm fluorescence (AID 1105); details: FSTL3 binding, higher = more signal;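 also: score merges emission near 667 nm and signal to noise per printed spot across three slides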
[19] = target: Dickkopf-related protein 1 (Homo sapiens) (UniProt O94907); test: DKK1 binders on small-molecule microarrays, primary screen, biochemical, small-molecule microarray, 635 nm fluorescence scan (AID 1106); details: DKK1 binding, higher = more signal;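 also: score merges emission near 667 nm with signal to noise over three replicate slides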
[20] = test system: Inhibin beta A chain (activin A); test: INHBA (activin A) binders on microarrays, primary screen, biochemical, small-molecule microarray, 635 nm fluorescence scan (AID 1107); details: small-molecule microarray binding, higher = more signal;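 also: mouse activin A protein probed at 4.33 µg/mL on printed slides; score merges bound-protein fluorescence near 667 nm with spot signal-to-noise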

Chain of Fibroblast growth factor 10 (Homo sapiens) (O15520 whole entry, looked up): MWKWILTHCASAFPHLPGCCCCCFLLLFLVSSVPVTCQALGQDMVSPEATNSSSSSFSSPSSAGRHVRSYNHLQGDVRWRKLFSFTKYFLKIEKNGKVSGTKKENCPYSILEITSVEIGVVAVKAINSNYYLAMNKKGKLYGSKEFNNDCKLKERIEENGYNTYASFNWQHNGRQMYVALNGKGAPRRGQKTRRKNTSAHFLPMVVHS
Chain of Follistatin-related protein 3 (Homo sapiens) (O95633 whole entry, looked up): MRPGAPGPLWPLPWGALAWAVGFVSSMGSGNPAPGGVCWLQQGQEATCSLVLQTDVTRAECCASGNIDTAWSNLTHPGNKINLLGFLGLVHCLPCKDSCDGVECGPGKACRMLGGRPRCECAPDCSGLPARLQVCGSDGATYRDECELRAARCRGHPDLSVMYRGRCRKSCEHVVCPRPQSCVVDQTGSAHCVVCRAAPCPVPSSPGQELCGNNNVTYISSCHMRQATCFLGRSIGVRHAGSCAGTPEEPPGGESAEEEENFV
Chain of Neurogenic locus notch homolog protein 3 (Homo sapiens) (Q9UM47 whole entry, looked up): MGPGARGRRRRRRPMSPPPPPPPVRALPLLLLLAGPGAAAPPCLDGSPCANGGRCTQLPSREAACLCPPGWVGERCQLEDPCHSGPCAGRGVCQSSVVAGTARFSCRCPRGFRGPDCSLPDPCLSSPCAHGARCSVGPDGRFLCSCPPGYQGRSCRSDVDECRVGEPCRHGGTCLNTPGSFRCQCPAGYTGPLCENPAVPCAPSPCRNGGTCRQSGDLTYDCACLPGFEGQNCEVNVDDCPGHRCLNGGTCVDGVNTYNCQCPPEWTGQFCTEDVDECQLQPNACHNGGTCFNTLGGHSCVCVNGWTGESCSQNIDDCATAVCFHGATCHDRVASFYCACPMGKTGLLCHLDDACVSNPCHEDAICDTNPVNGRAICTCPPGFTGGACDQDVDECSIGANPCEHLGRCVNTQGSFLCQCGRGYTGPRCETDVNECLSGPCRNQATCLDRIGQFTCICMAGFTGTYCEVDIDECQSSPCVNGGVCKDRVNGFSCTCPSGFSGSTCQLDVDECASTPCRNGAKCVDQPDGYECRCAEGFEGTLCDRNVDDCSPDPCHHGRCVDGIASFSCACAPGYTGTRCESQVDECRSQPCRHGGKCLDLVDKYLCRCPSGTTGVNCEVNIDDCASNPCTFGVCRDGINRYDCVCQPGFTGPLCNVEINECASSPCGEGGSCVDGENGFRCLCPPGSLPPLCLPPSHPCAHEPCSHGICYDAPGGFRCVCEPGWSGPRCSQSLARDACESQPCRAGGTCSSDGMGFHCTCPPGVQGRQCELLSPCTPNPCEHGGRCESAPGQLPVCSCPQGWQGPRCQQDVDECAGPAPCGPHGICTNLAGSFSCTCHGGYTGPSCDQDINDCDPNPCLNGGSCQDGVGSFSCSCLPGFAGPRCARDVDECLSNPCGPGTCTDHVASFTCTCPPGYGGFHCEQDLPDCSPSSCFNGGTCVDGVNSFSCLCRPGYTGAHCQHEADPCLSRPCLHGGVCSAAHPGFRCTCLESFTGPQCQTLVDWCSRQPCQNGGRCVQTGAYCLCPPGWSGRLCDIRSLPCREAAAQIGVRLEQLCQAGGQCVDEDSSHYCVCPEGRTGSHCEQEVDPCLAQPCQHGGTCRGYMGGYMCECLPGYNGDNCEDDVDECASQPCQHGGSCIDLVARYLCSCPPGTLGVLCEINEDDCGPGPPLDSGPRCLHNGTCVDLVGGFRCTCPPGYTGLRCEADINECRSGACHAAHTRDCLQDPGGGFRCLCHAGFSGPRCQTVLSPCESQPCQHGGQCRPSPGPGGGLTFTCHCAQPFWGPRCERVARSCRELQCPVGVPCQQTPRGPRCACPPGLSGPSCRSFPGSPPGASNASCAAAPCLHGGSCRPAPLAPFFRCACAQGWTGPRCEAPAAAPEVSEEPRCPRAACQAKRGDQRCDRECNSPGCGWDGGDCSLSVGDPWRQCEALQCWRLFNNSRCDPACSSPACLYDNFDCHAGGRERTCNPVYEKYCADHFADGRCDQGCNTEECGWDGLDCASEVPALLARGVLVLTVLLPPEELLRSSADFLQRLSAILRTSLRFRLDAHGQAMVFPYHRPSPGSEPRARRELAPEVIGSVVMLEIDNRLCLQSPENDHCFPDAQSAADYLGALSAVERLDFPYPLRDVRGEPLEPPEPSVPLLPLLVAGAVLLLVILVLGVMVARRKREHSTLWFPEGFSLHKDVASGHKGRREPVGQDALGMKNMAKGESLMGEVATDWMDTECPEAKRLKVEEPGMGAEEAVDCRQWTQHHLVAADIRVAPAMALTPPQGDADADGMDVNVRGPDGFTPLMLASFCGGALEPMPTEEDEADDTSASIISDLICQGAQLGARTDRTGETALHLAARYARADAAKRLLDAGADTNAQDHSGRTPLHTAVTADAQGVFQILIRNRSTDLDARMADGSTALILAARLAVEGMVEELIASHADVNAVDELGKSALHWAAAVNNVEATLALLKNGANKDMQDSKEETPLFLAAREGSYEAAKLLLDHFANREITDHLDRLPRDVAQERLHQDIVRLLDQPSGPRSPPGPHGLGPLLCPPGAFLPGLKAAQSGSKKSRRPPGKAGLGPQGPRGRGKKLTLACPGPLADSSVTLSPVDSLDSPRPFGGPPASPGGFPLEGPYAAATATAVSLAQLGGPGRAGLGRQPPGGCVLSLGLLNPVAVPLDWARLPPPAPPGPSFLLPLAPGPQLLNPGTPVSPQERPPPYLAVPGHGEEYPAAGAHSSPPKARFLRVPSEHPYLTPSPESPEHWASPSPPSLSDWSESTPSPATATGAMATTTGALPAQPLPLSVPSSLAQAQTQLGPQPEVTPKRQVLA
Chain of Torsin-1A-interacting protein 2 (Homo sapiens) (Q8NFQ8 whole entry, looked up): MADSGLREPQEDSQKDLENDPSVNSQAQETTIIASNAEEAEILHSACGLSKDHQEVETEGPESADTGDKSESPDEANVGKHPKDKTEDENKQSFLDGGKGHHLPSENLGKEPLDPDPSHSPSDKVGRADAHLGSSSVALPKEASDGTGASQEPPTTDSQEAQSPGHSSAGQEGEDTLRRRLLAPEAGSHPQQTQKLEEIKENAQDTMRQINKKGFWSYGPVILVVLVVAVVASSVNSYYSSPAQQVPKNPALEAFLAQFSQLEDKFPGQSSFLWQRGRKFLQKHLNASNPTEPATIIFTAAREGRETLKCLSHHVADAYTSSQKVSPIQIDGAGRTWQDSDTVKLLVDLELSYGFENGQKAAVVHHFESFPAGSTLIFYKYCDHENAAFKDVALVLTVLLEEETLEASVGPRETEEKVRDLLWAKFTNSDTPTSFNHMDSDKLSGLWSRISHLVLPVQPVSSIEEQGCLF
Chain of Dickkopf-related protein 1 (Homo sapiens) (O94907 whole entry, looked up): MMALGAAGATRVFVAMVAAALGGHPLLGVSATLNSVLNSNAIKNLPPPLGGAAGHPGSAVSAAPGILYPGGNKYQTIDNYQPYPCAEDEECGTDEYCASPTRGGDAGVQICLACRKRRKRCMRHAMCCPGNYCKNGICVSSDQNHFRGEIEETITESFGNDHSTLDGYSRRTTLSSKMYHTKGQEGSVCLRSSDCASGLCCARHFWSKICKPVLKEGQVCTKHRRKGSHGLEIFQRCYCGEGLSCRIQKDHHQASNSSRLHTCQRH
Chain of Epidermal growth factor receptor (Homo sapiens) (P00533 whole entry, looked up): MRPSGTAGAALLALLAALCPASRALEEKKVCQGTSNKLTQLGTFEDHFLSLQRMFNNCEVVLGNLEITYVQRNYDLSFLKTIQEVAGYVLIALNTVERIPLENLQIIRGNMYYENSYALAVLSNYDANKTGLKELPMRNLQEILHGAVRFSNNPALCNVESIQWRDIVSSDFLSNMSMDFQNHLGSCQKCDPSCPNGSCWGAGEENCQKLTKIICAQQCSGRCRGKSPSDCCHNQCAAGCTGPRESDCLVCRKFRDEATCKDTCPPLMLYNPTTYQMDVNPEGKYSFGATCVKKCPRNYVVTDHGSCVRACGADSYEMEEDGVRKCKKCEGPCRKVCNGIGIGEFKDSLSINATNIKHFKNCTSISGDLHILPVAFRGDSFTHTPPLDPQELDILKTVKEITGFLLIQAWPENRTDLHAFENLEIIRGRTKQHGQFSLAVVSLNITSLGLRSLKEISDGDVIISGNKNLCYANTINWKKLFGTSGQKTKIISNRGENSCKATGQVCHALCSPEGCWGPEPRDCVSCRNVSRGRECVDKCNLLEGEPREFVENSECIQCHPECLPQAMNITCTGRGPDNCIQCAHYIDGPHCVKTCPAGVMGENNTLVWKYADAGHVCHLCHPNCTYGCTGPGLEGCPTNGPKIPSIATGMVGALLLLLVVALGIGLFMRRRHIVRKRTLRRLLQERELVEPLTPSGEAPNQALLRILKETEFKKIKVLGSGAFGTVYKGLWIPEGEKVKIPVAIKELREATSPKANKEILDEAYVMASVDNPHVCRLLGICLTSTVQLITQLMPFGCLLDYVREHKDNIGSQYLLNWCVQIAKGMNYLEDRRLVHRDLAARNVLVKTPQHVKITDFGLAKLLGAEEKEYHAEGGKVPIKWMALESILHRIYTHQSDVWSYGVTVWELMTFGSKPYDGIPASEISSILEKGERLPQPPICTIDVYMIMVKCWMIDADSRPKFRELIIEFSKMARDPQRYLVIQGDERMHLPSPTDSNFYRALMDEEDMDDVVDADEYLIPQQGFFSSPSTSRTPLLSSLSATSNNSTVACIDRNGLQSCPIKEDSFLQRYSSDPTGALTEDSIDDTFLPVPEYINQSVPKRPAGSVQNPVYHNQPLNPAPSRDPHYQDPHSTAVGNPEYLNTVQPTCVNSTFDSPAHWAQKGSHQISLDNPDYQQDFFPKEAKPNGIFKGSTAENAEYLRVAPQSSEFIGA

| Structure (SMILES) | composite z-score [1] | z-score [2] | z-score [3] | z-score [4] | composite z-score [5] | z-score [6] | composite z-score [7] | composite z-score [8] | composite z-score [9] | composite z-score [10] | composite z-score [11] | composite z-score [12] | composite z-score [13] | z-score [14] | composite z-score [15] | composite z-score [16] | composite z-score [17] | composite z-score [18] | composite z-score [19] | composite z-score [20] |
| --- | --- | --- | --- | --- | --- | --- | --- | --- | --- | --- | --- | --- | --- | --- | --- | --- | --- | --- | --- | --- |
| CCN1C(=O)[C@H]2[C@H]3[C@H](O)C=CC(=O)[C@@H]3CC[C@H]2C1=O | -0.777 | 0.0131 (inactive) | -0.373 (inactive) | -0.624 (inactive) | 0.0819 | 0.255 (inactive) | -0.0961 | 0.701 | 0.705 | -0.094 | 0.163 | -0.094 | -0.484 | 0.403 (inactive) | 0.402 | 0.743 | 0.378 | 0.548 | 0.444 | -0.114 |
| O=C1O[C@@H](c2ccccc2)[C@@H](c2ccccc2)N2[C@@H](c3ccc(O)cc3)[C@]3(C(=O)Nc4ccccc43)[C@@H](C(=O)O)[C@H]12 | 1.24 | 0.462 (inactive) | -0.253 (inactive) | -0.408 (inactive) | 2.45 | 1.14 (inactive) | -0.0753 | -0.335 | 0.166 | -0.041 | 1.1 | 0.74 | 0.91 | 0.451 (inactive) | -0.0962 | 0.536 | -0.111 | -0.0238 | -0.465 | 0.385 |
| COC(=O)[C@H](C)NC(=O)CCC1CC(OC(=O)NCc2ccc3c(c2)OCO3)CC2(CCCC(COC(=O)NCCOc3ccccc3)O2)O1 (stereo not given in full) | 1.55 | -1.31 (inactive) | 0.26 (inactive) | 0.303 (inactive) | 1.57 | -1.16 (inactive) | -0.147 | 0.737 | 1.07 | -0.165 | 0.46 | -0.211 | -0.636 | -2.8 (inactive) | 0.658 | 1.29 | 0.536 | 0.649 | 0.679 | 0.0689 |
| CC(=O)OC[C@H]1O[C@H](CCON=C(C)CCC(=O)OC[C@H]2O[C@H](C#Cc3ccccc3)C=C[C@@H]2Oc2ccc(C)cc2)C=C[C@@H]1OC(C)=O | 0.269 | -0.465 (inactive) | -0.0797 (inactive) | -0.579 (inactive) | 0.719 | 0.554 (inactive) | -0.181 | 0.465 | -0.0894 | 0.0567 | 0.825 | -0.304 | -0.632 | -0.35 (inactive) | 0.167 | -0.219 | 0.259 | 0.521 | 0.495 | 0.659 |
| CN(C)c1ccc(C(O)C2C=CC3C(=O)N(c4ccccc4)C(=O)C3N2Nc2ccccc2F)cc1 (stereo not given) | 1.09 | 0.0194 (inactive) | -13.6 (active) | 1.7 (inactive) | 2.21 | -0.457 (inactive) | -0.166 | -0.318 | 0.443 | 0.0904 | 1.58 | 0.407 | 0.792 | -0.947 (inactive) | -0.235 | 1.23 | -0.675 | 0.206 | -0.606 | 0.941 |
| CCOC(=O)CCN1C(=O)[C@H]2[C@H]3[C@H](O)[C@H](O)CC(=NOC[C@@H](O)COCc4ccco4)[C@H]3CC[C@H]2C1=O | 1.46 | -0.114 (inactive) | -3.86 (inactive) | -0.86 (inactive) | 0.756 | 0.09 (inactive) | -0.188 | 0.474 | 0.921 | 0.0649 | 0.413 | 0.0262 | -0.5 | -1.12 (inactive) | 0.449 | 0.596 | 0.328 | 0.608 | 0.433 | 0.0553 |
| O=C1C2=CC[C@H]3C(=O)N(Cc4ccc5c(c4)OCO5)C(=O)[C@H]3[C@H]2[C@H](O)[C@@H]2O[C@H]12 | -1.05 | -0.108 (inactive) | -0.682 (inactive) | -0.611 (inactive) | 0.24 | 0.347 (inactive) | -0.166 | 0.616 | 0.632 | 0.0083 | 0.557 | -0.141 | -0.51 | 0.867 (inactive) | 0.385 | 0.526 | 0.65 | 0.459 | 0.347 | 0.29 |
| C/C=C\[C@@H](NCc1ccccc1Br)[C@@H](O)Cc1ccccc1 | -0.0523 | -1.81 (inactive) | -13.8 (active) | -1.64 (inactive) | -0.0942 | -0.734 (inactive) | 0.149 | -1.52 | -0.735 | -0.455 | 0.556 | 0.41 | 1.19 | -0.307 (inactive) | -1.69 | -0.683 | -1.37 | -1.69 | -1.58 | 0.0067 |
| COC(=O)[C@@]1(Cc2ccccc2)[C@H]2c3cc(C(=O)N4CCCC4)n(Cc4ccccn4)c3C[C@H]2CN1C(=O)c1ccccc1 | 1.57 | 0.263 (inactive) | 0.296 (inactive) | 0.513 (inactive) | 4 | -0.301 (inactive) | 0.614 | 0.856 | 1.14 | 0.211 | 1.54 | 1.52 | 1.31 | -2.15 (inactive) | 1.37 | 1.3 | 0.204 | 1.41 | 0.166 | 0.456 |
| O=C1[C@H]2[C@H]3[C@H](O)[C@H](O)CC(=NOCc4ccccc4)[C@H]3CC[C@H]2C(=O)N1C[C@@H]1CCCO1 | -0.107 | -0.139 (inactive) | 0.531 (inactive) | -0.351 (inactive) | 0.78 | 0.0096 (inactive) | -0.238 | 0.322 | 0.48 | -0.123 | 0.565 | 0.114 | -0.418 | 0.0221 (inactive) | 0.863 | 0.632 | 0.582 | 0.728 | 1.11 | -0.209 |
